Assay outcomes (PubChem BioAssay)
RORg inh – ROR gamma (mouse) transcription inhibition | Drosophila S2 Gal4-RORgamma UAS-luciferase reporter, 20 h | Potency, µM (doses to about 53.6 µM), for the others: at the top dose activity change, negative = inhibition, most hits filed as inhibitors | 310,000 compounds, 5.4% hits; note: nearly all actives have a fitted effect of over 60% in size
Target sequence (P51450 whole entry, looked up, the tested form may be a part): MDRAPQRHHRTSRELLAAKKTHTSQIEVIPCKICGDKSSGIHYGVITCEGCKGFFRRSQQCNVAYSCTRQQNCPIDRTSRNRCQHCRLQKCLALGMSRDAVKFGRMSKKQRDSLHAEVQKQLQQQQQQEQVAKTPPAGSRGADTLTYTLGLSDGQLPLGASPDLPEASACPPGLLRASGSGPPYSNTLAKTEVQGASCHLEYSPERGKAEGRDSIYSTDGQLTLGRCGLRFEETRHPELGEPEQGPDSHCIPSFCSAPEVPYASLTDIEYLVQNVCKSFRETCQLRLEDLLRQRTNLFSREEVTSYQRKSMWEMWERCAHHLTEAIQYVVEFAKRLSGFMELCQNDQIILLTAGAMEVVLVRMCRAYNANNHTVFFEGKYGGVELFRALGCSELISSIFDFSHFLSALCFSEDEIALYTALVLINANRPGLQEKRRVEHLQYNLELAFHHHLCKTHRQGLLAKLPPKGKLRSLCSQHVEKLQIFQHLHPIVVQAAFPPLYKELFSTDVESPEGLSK
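A Gal4/UAS one-hybrid system in insect cells: metallothionein-promoter Gal4–ROR gamma fusion plus Photinus luciferase reporter. Copper sulfate 700 uM final, 20 hr ambient incubation, luminescent detection after 10 min with reagent.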
TDP1 cell CPT – DT40-hTDP1 cell growth loss with CPT; chicken DT40 Tdp1-/-;hTDP1 cells + 20 nM CPT, ATP luminescence, 48 h; Potency, µM (titrated, usually from 46.2 µM), inactives show at the top dose activity change, negative = growth inhibition, usual class: inhibitors; 420,000 compounds, 12% hits; note: nearly all actives have a fitted effect of over 55% in size
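Chicken DT40 Tdp1-/- cells stably complemented with human TDP1 were seeded at 400 cells/well in medium containing 20 nM camptothecin, exposed to pin-transferred compounds, and grown at 37 °C for at least 48 hr. Viability was read as ATP luminescence.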
VP16 counter – inhibits Gal4-VP16 luciferase reporter, ROR gamma counter-screen. Potency, µM (titrated, usually from 53.6 µM), without a hit: at the top dose activity, negative = inhibition, most hits filed as inhibitors. AID 2546. Drosophila S2 Gal4-VP16 UAS-luciferase, luminescence, 20 h. 310,000 compounds, 3.5% hits;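 note: Gal4-VP16 expression switched on by copper sulfate through the metallothionein promoter; nearly all actives have a fitted effect of over 50% in size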
TDP1 inh – blocks human tyrosyl-DNA phosphodiesterase 1; AID 485290; Potency, µM (top dose mostly 130 µM), without a hit: at the top dose activity change, negative = inhibition, most hits filed as inhibitors; 350,000 compounds, 0.28% hits; Q9NUW8; recombinant TDP1, AlphaScreen DNA substrate cleavage; note: nearly all actives have a fitted effect of over 40% in size
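Signal: AlphaScreen proximity between streptavidin donor and anti-FITC acceptor beads on intact substrate. Reaction: Tdp1 1 nM, substrate 15 nM final, 5 min RT after 15 min compound preincubation.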
DT40 TDP1 no CPT – qHTS for Inhibitors of human tyrosyl-DNA phosphodiesterase 1 (TDP1): qHTS in cells in absence of CPT. DT40 Tdp1-/- hTDP1 cells, no CPT, ATP luminescence, 48 h. 420,000 compounds, 15% hits. Potency, µM (doses to about 46.2 µM), for the others: at the highest dose activity change, negative = growth inhibition, actives largely listed as inhibitors; note: nearly all actives have a fitted effect of over 55% in size
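Seeded 400 DT40-hTDP1 cells/well (vehicle DMSO, no 20 nM CPT); pinned compounds; ≥48 hr at 37 °C; CellTiter-Glo luminescence as viability measure.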
Starred values were filed as active, the others as inactive; ? = inconclusive; / = no result given. Only some compounds are listed: those with a hit (about 19% of all), similar ones and a draw of the others. Calls come from the whole dose curve; as a rule, active = well fitted curve in the direction sought with a large enough effect; inconclusive = small, poorly fitted or top-dose-only effect, or another doubt; inactive = no such curve, though single readings can be large; an effect the other way counts as inactive or inconclusive. % is set by controls: 0 for no effect and ±100 for the full control effect; potency is the fitted concentration of half-maximal effect.

SMILES	RORg inh	TDP1 cell CPT	VP16 counter	TDP1 inh	DT40 TDP1 no CPT
CC(C)COC(=O)N(C)C[C@@H]1OCc2cnnn2CCCC(=O)N([C@@H](C)CO)C[C@@H]1C	/	-1.3%	/	/	6.7%
COc1ccc(OC)c(CCNC(=O)CCCn2c(=O)c3cccn3c3ccc(F)cc32)c1	/	18.4µM*	/	1.3%	9.2µM*
N#CCCn1cc(/C=C(\C#N)c2nc3ccccc3s2)c(-c2ccc(F)cc2)n1	-9.2%	2.5%	-5.5%	3.2%	-23.7%
CCc1cccc2c1NC1(CCCC1)CC2C (configuration not stated)	-13.1%	?	4.0%	7.2%	20.6µM*
C=C(C)C(=O)/C=C/CCC/C=C/C(=O)OCC	-1.4%	/	-1.1%	6.9%	/
O=C(O)CC1CCC(=C(Cl)Cl)C1 (configuration not stated)	?	1.03µM*	?	/	2.91µM*
O=C1CNC(=O)c2cc(Cl)ccc2N1	/	-12.3%	/	/	-23.3%
Cc1ccc(CSC2=CS(=O)(=O)c3ccccc3N2)cc1	28.8%	?	4.0%	2.1%	?
CCN1C(=O)[C@@H]2[C@@H](c3ccc(-c4ccc5c(c4)OCO5)cc3)N3CCCC[C@@]3(C(=O)OC)[C@@H]2C1=O	/	14.6µM*	/	6.6%	20.6µM*
O=C(Cn1ncc2c3ccccc3n(Cc3ccc(F)cc3)c2c1=O)NCCCN1CCCCC1	/	-13.3%	/	2.5%	-15.3%
COc1ccccc1NC(=O)CSc1nnnn1C	-17.6%	-3.6%	-5.5%	2.0%	-13.3%
CC(=O)CCc1oc2ccc(NC(C)=O)cc2c1-c1ccc(C)o1	?	-1.1%	?	7.8%	-19.5%
Cc1cc(C(=O)Nc2cccc3ccccc23)c(C)o1	-5.6%	23.1µM*	-10.1%	/	-22.2%
COc1ccc(CCNC(=O)C(C(=O)c2ccc(F)cc2)n2ccccc2=O)cc1OC (configuration not stated)	-11.4%	?	-10.6%	-5.3%	6.51µM*
Cc1ccccc1CCNC(=O)c1ccc2c(c1)c(C)c(C)n2C	/	?	/	10.5%	?
CC1CCN(C(=O)CCC(=O)N2CC(C)Oc3ccccc32)CC1 (configuration not stated)	-11.8%	-0.3%	3.9%	/	-23.1%
CC1=C(C(=O)Nc2cccc(C(=O)NC3CCCCC3C)c2)SCCO1 (configuration not stated)	16.2%	16.4µM*	-8.9%	2.2%	?
Cc1cc(-c2ccccc2)c2nncn2n1	-8.2%	-8.6%	-7.4%	5.3%	-16.9%
COc1cc(CNc2ncnc3c2ncn3[C@H]2CN(Cc3ccc(F)cc3)C[C@@H](CO)O2)cc(OC)c1OC	/	20.6µM*	/	/	?
CC(C)(C)c1nc(SCC(=O)Nc2nc3c(s2)CCCC3)c2ccccc2n1	-32.3%	14.6µM*	4.4%	6.7%	11.6µM*
O=C(CCCCn1c(=O)c2ccccc2n(Cc2ccccc2F)c1=O)NCc1ccccc1Cl	/	8.2µM*	/	3.6%	5.17µM*
Cc1cccc(-n2cc(-c3ccc([N+](=O)[O-])cc3)[nH]c2=S)c1	7.08µM*	8.4%	3.98µM*	-1.9%	3.9%
O=C(CCCN1C(=O)/C(=C/c2ccccc2Cl)SC1=S)NNC(=O)c1cccnc1	17.5%	?	-14.2%	7.0%	?
O=C(CCC(=O)N1Cc2ccccc2Oc2ncccc21)NCc1cccc(Cl)c1	/	?	/	2.1%	-14.6%
CC1CCN(C(=O)Cn2c(=O)n(CCCCCC(=O)NCc3ccccc3Cl)c(=O)c3sccc32)CC1	/	?	/	0.0%	10.3µM*
COC(=O)C1=C[C@@H](C(=O)OC)C2C3=C(C(=O)[C@@]2(CC(C)C)NC(=O)c2ccccc2)[C@H](C)n2c(=O)n(C)c(=O)n2[C@@H]3C1 (some centres not stated)	13.3%	/	0.0%	6.2%	/
Cc1ccn2c(NC3CCCCC3)c(C(C)C)nc2c1	7.5%	-21.5%	-1.5%	-2.2%	-14.1%
